Experimental data taken from PubChem BioAssay (NCI).
Compounds without any hit were thinned out: in the full panel of roughly 79,000, 15% have a hit. A number with no mark means an inactive call. Calls of active or inactive are those of the source. No stated cut-off is given here; in the data, active means growth inhibition above about 70%; inactive means the rest.

Assay: NCI Yeast Anticancer Drug Screen. Data for the mlh1 strain (AID 171);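 further: 0% = growth of vehicle-treated control cultures of the same strain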
Conditions: S. cerevisiae mlh1 strain growth inhibition, hits give high values
Description: Growth inhibition of yeast strains with defined genetic alterations is measured as a screen for potential anti-cancer activity. Selected strains with alterations in DNA damage repair or cell cycle control were exposed to compounds and growth inhibition was measured relative to vehicle treated controls. The strain used in this assay is mlh1

Structure (SMILES) | growth inhibition (at 1.2 µM) [%] | growth inhibition (at 3.7 µM) [%] | growth inhibition (at 11.0 µM) [%] | growth inhibition (at 33.0 µM) | growth inhibition (at 100.0 µM)
CCOC(=O)C1=C(C(=O)OCC)C2(c3ccccc3)N(O1)c1ccccc1C2(C)C (stereo not given) | -3 | -6 | -5 | -3% | 80% (active)
O=C(NNC(=O)OCC(Cl)(Cl)Cl)OCC(Cl)(Cl)Cl | -1 | -2 | 20 | 88% (active) | 96% (active)
C[C@]12CCc3nonc3C1CC[C@@H]1C2CC[C@]2(C)C(=O)CCC12 (stereo not given in full) | -4 | -3 | -1 | 19% | 50%
Cc1c([N+](=O)[O-])oc2ccc3ccccc3c12 | -1 | 1 | -2 | 15% | 35%
CCOP(=O)(CC(C)P(=O)(OCC)OCC)OCC.C[CH2][Sn]([Cl])([Cl])[CH2]C (stereo not given) | 0 | 2 | 8 | 69% | 95% (active)
O=C(O)CCCc1cc(I)c(N(CCCl)CCCl)c(I)c1 | -50 | -29 | -38 | 85% (active) | 95% (active)
CN(CCc1ccc(Br)cc1)CCN1CCCCC1 | 11 | 22 | 41 | 82% (active) | 99% (active)
[O-][n+]1c2cccc(O)c2[n+]([O-])c2cccc(O)c21 | 3 | 0 | 11 | 18% | 44%
